GLP-1R agonist: activates the human GLP-1 receptor; P43220; HEK293 GLP-1R CRE-luciferase, luminescence, 4-6 h; cells express a hypersensitive GLP-1R form; Potency, µM (series often up to 45.6 µM), inactives show at the top dose activation, actives largely listed as activators; 0.007% of 380,000 active; note: potency is the fitted concentration of half-maximal effect; % of control where 0% means no effect
TRHR PAM: TRH receptor (human) allosteric enhancement. AID 493056. enhancement, % at 2 µM. TRHR cells, fluo-8 calcium fluorescence, EC20 TRH enhancement. 0.66% of 360,000 active; in the data active = enhancement above about 30%; note: 0% is about no effect
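Enhancer read-out: after compound pinning and an initial kinetic agonist-mode read, an EC20 of TRH (10 nM final) was injected and fluo-8 calcium signal (Ex 480/Em 530) followed at 1 s/cycle for 100 cycles in TRHR-expressing cells.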
HEK293 tox: cytotoxic in the GLP-1 receptor inverse agonist counter-screen | 0.13% of 410,000 active | HEK293 cAMP-luciferase reporter cells, luminescence, 24 h | Potency, µM (series often up to 38.3 µM), for the others: at the top dose activity change, negative = inhibition, usual class: inhibitors;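 note: loss of luciferase light is scored as toxicity; potency is the fitted concentration of half-maximal effect; % is set by controls: 0 for no effect and ±100 for the full control effect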
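Luminescence readout: signal drop marks cytotoxicity. Plated cells grew 12 h at 37 °C, 5% CO2, received 23 nL compound for 24 h, then got luciferase reagent, read after 12 min at RT.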
GLP1R inv ag: acts as inverse agonist at human GLP-1 receptor | P43220 | 1.6% of 410,000 active | HEK293 GLP-1R CRE-luciferase, luminescence, 24 h; GLP-1R form is constitutively active | Potency, µM (series often up to 38.3 µM), for inactives: at the highest dose activity change, negative = inhibition, hits mostly inhibitors; note: potency is the fitted concentration of half-maximal effect; % is set by controls: 0 for no effect and ±100 for the full control effect; nearly all actives have a fitted effect of over 55% in size
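Cells are plated, allowed 12 hours at 37 deg C, then treated with compounds for 24 hr before luciferase detection reagent is added and luminescence is read after 12 min at room temperature. The HEK293 line carries constitutively active GLP-1R with a cAMP-responsive reporter.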
PTHR1 agonist: agonists of human PTHR1 parathyroid hormone receptor; HEK293 GP2 PTHR1 cells, GloSensor cAMP luminescence, 1 h; Potency, µM (doses to about 115 µM), inactives show top-dose activation, most hits filed as activators; 0.075% of 410,000 active; Q03431; note: potency is the fitted concentration of half-maximal effect; nearly all actives have a fitted effect of over 55% in size
Target sequence (Q03431 whole entry, looked up): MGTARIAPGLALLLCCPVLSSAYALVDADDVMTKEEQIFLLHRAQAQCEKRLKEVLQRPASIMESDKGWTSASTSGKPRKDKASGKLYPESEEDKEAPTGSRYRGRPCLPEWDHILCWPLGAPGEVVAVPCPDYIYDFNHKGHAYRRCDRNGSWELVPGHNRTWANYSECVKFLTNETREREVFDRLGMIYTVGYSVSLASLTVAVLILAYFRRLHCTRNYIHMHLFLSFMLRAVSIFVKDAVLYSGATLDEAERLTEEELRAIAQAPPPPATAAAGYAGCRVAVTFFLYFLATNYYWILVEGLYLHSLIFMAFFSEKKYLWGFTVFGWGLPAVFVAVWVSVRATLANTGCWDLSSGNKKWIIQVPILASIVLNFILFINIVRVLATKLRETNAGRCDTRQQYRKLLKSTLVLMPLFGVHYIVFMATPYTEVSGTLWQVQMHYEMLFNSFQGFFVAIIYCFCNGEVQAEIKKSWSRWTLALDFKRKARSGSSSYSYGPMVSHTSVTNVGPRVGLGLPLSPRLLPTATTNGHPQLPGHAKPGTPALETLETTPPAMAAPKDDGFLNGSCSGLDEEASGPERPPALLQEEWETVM
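HEK-293-derived GP2 cells expressing PTHR1 and a GloSensor cAMP reporter, 3,000/well, plated overnight, given luciferin plus IBMX (each 0.5 mM as added) for 1 h at 37 °C, then compound for 1 h at 37 °C. Luminescence was read after 15 min at room temperature.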
TRHR agonist: activates the human TRH receptor. P34981. TRHR cells, calcium flux fluo-8, FDSS agonist mode. activation, % at 2 µM. 0.18% of 360,000 active; in the data active = activation above about 30%; note: 0% is about no effect
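TRHR-expressing cells loaded with fluo-8 calcium dye; 23 nL library compound pin-transferred, kinetic FDSS fluorescence (Ex 480/Em 530) recorded about 180 s for agonist-induced calcium release, before a 10 nM TRH EC20 addition for potentiator mode.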
* marks the source's active call; other numbers are inactive results; i = inactive; ? = inconclusive; · = no result shown; [ ] = dose if it differs, or a comment. Only some compounds are listed: those with a hit (about 2.4% of all), similar ones and a draw of the others. Unless noted, calls come from the whole dose curve; as a rule, active = well fitted curve in the direction sought with a large enough effect; inconclusive = small, poorly fitted or top-dose-only effect, or another doubt; inactive = no such curve, though single readings can be large; an effect the other way counts as inactive or inconclusive.

SMILES | GLP-1R agonist | TRHR PAM | HEK293 tox | GLP1R inv ag | PTHR1 agonist | TRHR agonist
Cc1cc2c(cc1C)C(c1cccc([N+](=O)[O-])c1)CC(=O)N2 (stereo not given) | 10% | -5 | -17% | 3% | -20% | 0
Cc1cc(NC(=O)COC(=O)Cn2[nH]c(=O)c3ccccc3c2=O)c([N+](=O)[O-])cc1C | 17% | · | 1% | 4% | 13% | ·
CCN(CC)c1ccc2cc(C(N)=O)c(=N)oc2c1 | 17% | 1 | 4% | 69% | i | 25
Cc1ccc(C)c(N/C(N)=N/c2nc(C)cc(C)n2)c1 | -30% | -6 | ? | 8.9µM* | -64% | 15
O=C(c1cc(-c2ccccc2Cl)nc2ccccc12)N1CCC1 | 3% | 5 | -11% | 7% | -17% | -1
Cc1c(O)ccc2c(CN3CCN(C/C=C/c4ccccc4)CC3)cc(=O)oc12 | 7% | -1 | i | 3.5µM* | -21% | 0
CCN(CC)CC#CC(OC)(c1ccccc1)c1ccccc1 | -1% | 9 | -9% | 5µM* | -8% | 0
Cc1ccc(NC(=O)NC(C)c2c(-n3cccc3)sc(C)c2C)cc1F (stereo not given) | · | -15 | -28% | ? | -40% | 0
O=C1c2cccc3cc(Br)cc(c23)C(=O)N1Nc1ccc(Br)cc1 | 13% | 7 | 10% | 14% | i | -1
Cc1ncsc1C(=O)N1N=C2/C(=C/c3ccccc3)CCCC2C1c1ccccc1 (stereo not given) | -2% | 1 | -13% | 4µM* | -28% | 0
Cc1ccn2c(NC(C)(C)C)c(-c3cccs3)nc2c1 | 3% | -10 | ? | 10µM* | -9% | 2
COc1ccccc1N1CCN(CC(C)N(C(=O)C2CCCCC2)c2ccccn2)CC1 (stereo not given) | 3% | -9 | -3% | 10µM* | -4% | -1
Cc1ccc(CN(Cc2cc3cccc(C)c3[nH]c2=O)C(=S)NCCCN(C)C)cc1 | 5% | 2 | 6%[0.307 µM] | 2%[0.307 µM] | i | 1
COc1cccc(NC(=O)NCCc2ccc(Cl)cc2)c1 | 10% | -5 | 1% | 10µM* | i | -1
CCCCn1nnc(NC(=O)COc2cc(C)ccc2C(C)C)n1 | 6% | 0 | -12% | 7.9µM* | i | 1
COCCN(C(=O)c1ccccc1F)c1nc(-c2ccc(OC)cc2)cs1 | 19% | 2 | 15% | 10µM* | -18% | -1
CCOC(=O)c1cc2c(=O)c3cc(C)ccc3oc2nc1C | 15% | 2 | 4% | 29% | -14% | 1
CC(=O)Nc1ccccc1-c1nnc(SCc2ccccc2Cl)[nH]c1=O | 0% | 11 | -2% | 3% | 0% | 0
Cc1c(C(=O)NCC2CCCO2)oc2ccc(S(=O)(=O)N3CC(C)CC(C)C3)cc12 (stereo not given) | 16% | 5 | -5% | ? | -54% | 0
CN(C)CCNC(=O)C(=O)NCC1OCCN1S(=O)(=O)c1ccc([N+](=O)[O-])cc1 (stereo not given) | -8% | 5 | 1% | -5% | i | 0
CCCC(=O)Nc1ccc(C(=O)Nc2cc(C(F)(F)F)ccc2Cl)cc1 | -2% | 9 | ? | 6.3µM* | i | 8
Cc1cccc2[nH]c3c(N4CC=C(c5ccc(F)cc5)CC4)ncnc3c12 | -1% | -1 | -56% | 10µM* | -94% | 0
Cc1nc2ccccc2c(=O)n1CCc1ccccc1 | -4% | 1 | 7% | -29% | i | -1
COc1cccc(-c2sc3ccc(OC)cc3c2-c2ccc(OCCN3CCCC3)cc2)c1 | 6% | · | 5% | ? | i | ·

High-throughput results (PubChem)
